In PubChem BioAssay (NCATS):
Results filed as inconclusive are left out. Calls of active or inactive are those of the source. Unless noted, calls follow the shape of the dose curve; as a rule, active = well fitted curve in the direction sought with a large enough effect; inconclusive = small, poorly fitted or top-dose-only effect, or another doubt; inactive = no such curve, though single readings can be large; an effect the other way counts as inactive or inconclusive.

Experiments:
[1] = target: Muscarinic acetylcholine receptor M1 (Rattus norvegicus) (UniProt P08482); assay: qHTS Assay for Antagonists of Acetylcholine Muscarinic M1 Receptor: Kinetic Measurement of Intracellular Calcium Response (AID 943); also: nearly all actives have a fitted effect of over 75% in size; also: potency is read from the fitted curve at half-maximal effect
Outline: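 Intracellular calcium flux, recorded with Fluo-4 in a kinetic plate reader, served as signal; the response to carbachol at EC80 (100 nM final) was taken as maximal over minimal fluorescence after a 10 min compound pre-incubation in rat M1-CHO cells.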

[2] = target: Pyruvate kinase (Leishmania mexicana) (UniProt Q27686); assay: qHTS Validation Assay for Inhibitors of Leishmania Mexicana Pyruvate Kinase (AID 945)
Outline: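 Substrate mix (0.5 mM PEP, 0.1 mM ADP, 7 mM MgCl2, 50 mM KCl, pH 7.2 imidazole) received compound by pin tool, then 0.2 nM LmPYK E451W. After 1 h at room temperature, PKLight was added and luminescence measured.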

[3] = target: Pyruvate kinase PKM (Homo sapiens) (UniProt P14618); assay: qHTS Assay for Activators of Human Muscle Pyruvate Kinase (AID 954; active = well fitted curve in the direction sought with a large enough effect, not every such curve was filed as active)
Outline: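 Enzyme was run at intermediate activity so both inhibitors and activators could be detected. ATP formed from ADP and PEP by 0.1 nM human PKM2 during a 1 h room-temperature incubation was quantified by coupled luciferase luminescence.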

[4] = qHTS Assay for Identification of Small Molecule Agonists for Thrombopoietin (TPO) Signaling Pathway (AID 917)
Outline: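 Murine Ba/F3 cells expressing human TPO receptor and GPIIb-promoter luciferase, IL-3-starved overnight, given compound plus TPO at 26 pM (EC50). After 24 h at 37 C, 5% CO2, luminescence read.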

[5] = target: Muscarinic acetylcholine receptor M1 (Rattus norvegicus) (UniProt P08482); assay: qHTS Assay for Antagonists of Acetylcholine Muscarinic M1 Receptor: Measurement of IP-One Response (AID 944); also: nearly all actives have a fitted effect of over 75% in size; also: potency is read from the fitted curve at half-maximal effect
Outline: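 Steps: plate transfected CHO-M1 cells overnight; add test compound, 10 min; add carbachol (200 nM, EC80) in stimulation buffer with LiCl; incubate 30 min; add labelled IP1 tracer and anti-IP1 antibody in lysis buffer; read HTRF after 10 min.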

[6] = Confirmation and Secondary Assay for Modulators of Hemoglobin Beta Chain Splicing at IVS2 654 locus (AID 910);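 also: HeLa cells stably carrying EGFP split by mutant beta-globin IVS2-654 intron; per-well total GFP intensity by laser scanning cytometry after 2-day treatment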
Outline: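 Readout: per-well total peak green fluorescence (488 nm ex, 500–520 nm em) from objects 5–250 µm, reflecting correct splicing of an EGFP-654 reporter. Compounds were applied for 2 days at 37 °C to overnight-plated HeLa EGFP-654 cells; controls were DMSO and 500 nM IVS2-654 PNA.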

[7] = Confirmation and Secondary Assay for Modulators of Hemoglobin Beta Chain Splicing at IVS2 705 locus (AID 930);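 also: HeLa cells stably expressing the EGFP-705 splicing reporter; GFP fluorescence per well restored by corrected splicing of the IVS2-705 intron in EGFP; series mostly up to about 46 µM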
Outline: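 HeLa EGFP-705 reporter; 500 cells/well, o/n 37C 5% CO2; cpd 2 d; 488 ex/500-520 em laser scan; total peak GFP intensity/well. Ref: 500 nM […] antisense PNA.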

[8] = Cell Viability - LYMP2-001 (AID 921); also: nearly all actives have a fitted effect of over 70% in size; also: potency is read from the fitted curve at half-maximal effect
Outline: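 Human lymphoblastoid LYMP2-001 cells, 2500 per well, in complete medium, treated 24 h at 37 C. Viability from cellular ATP by CellTiter-Glo luminescence; AC50 from Hill-equation fits of qHTS concentration-response.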

[9] = MultiTox-Fluor Cytotoxicity Assay - LYMP1-001 - Dead Cells (AID 946);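 also: cells exposed to compound for 16 h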; also: potency is read from the fitted curve at half-maximal effect
Outline: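 In this qHTS, 15 uM tetraoctylammonium bromide defined 100% and DMSO defined basal activity. Lymphoblastoid cells (LYMP1-001, 2500 per well) received compound for 16 hr at 37 C before a fluorogenic dead-cell substrate readout at 485/520 nm.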

[10] = MultiTox-Fluor Cytotoxicity Assay - LYMP1-001 - Live Cells (AID 947)
[11] = Cell Viability - LYMP1-002 - Assay at 16 hr (AID 948); also: potency is read from the fitted curve at half-maximal effect
Outline: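 LYMP1-002 human lymphoblastoid cells, 2500/well, were treated with compounds for 16 hr at 37 C in complete medium. Viability was read as intracellular ATP by CellTiter-Glo luminescence, and AC50 was derived from a Hill fit to concentration-response data.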

[12] = MultiTox-Fluor Cytotoxicity Assay - LYMP1-002 - Live Cells (AID 955);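 also: cells exposed to compound for 16 hours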; also: potency is read from the fitted curve at half-maximal effect
Outline: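 Cytotoxicity in the human lymphoblastoid line LYMP1-002 is measured as loss of live-cell protease activity after 16 h treatment in complete culture medium. AC50 is derived from Hill-equation fits of qHTS concentration-response data.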

[13] = MultiTox-Fluor Cytotoxicity Assay - LYMP1-002 - Dead Cells (AID 960); also: nearly all actives have a fitted effect of over 60% in size; also: potency is read from the fitted curve at half-maximal effect
Outline: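 Acute cytotoxicity in a human lymphoblastoid line is scored as rising dead-cell protease signal after 16 hr exposure at 37 C, measured fluorometrically (485/520).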

[14] = MultiTox-Fluor Cytotoxicity Assay - LYMP1-003 - Live Cells (AID 962);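 also: cells exposed to compound for 16 hours at 37 °C; cytotoxic hits lower the live-cell protease signal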
Outline: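 Cells plated at 2500 per well and incubated 5 hr; compounds added and incubated 16 hr at 37 C; MultiTox-Fluor reagent added for 60 min at room temperature; fluorescence of liberated AFC measured at 405/510 nm.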

[15] = Cell Viability - LYMP1-003 - Assay at 24 hr (AID 963); also: potency is read from the fitted curve at half-maximal effect
Outline: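 Acute toxicity in LYMP1-003 lymphoblastoid cells: 24 hr compound treatment at 37 C, ATP measured with CellTiter-Glo after 30 min at room temperature. AC50 derived by fitting the Hill equation to qHTS titrations.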

[16] = Cell Viability - LYMP1-003 - Assay at 40 hr (AID 964); also: nearly all actives have a fitted effect of over 60% in size; also: potency is read from the fitted curve at half-maximal effect
Outline: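 This qHTS cytotoxicity screen treats human lymphoblastoid cells (LYMP1-003) with compounds for 40 hr and quantifies cellular ATP via luciferase luminescence.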

[17] = Cell Viability - LYMP2-003 (AID 965);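 also: cells exposed to compounds for 24 h before reading; nearly all actives have a fitted effect of over 50% in size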; also: potency is read from the fitted curve at half-maximal effect
Outline: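 Human lymphoblastoid LYMP2-003 cells, 2500/well, exposed to compounds for 24 h at 37 C in complete medium. Viability read as intracellular ATP by CellTiter-Glo luminescence; AC50 from Hill-equation fits of qHTS concentration-response data.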

[18] = Cell Viability - LYMP2-004 (AID 966); also: nearly all actives have a fitted effect of over 65% in size; also: potency is read from the fitted curve at half-maximal effect
Outline: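 Acute toxicity is scored as a concentration-dependent drop in intracellular ATP, quantified by luciferase luminescence, in human lymphoblastoid cells exposed to compound for 24 hr. AC50 derives from Hill-equation modelling.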

[19] = Cell Viability - LYMP2-005 (AID 967); also: potency is read from the fitted curve at half-maximal effect
Outline: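 Human lymphoblastoid LYMP2-005 cells, 2,500 per well in complete medium, rested 5 h at 37C then compound-treated 24 h at 37C. Intracellular ATP read by CellTiter-Glo luminescence after 30 min at room temperature; AC50 from Hill-equation fits of concentration-response data.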

[20] = qHTS Assay for Identification of Small Molecule Antagonists for Thrombopoietin (TPO) Signaling Pathway (AID 918); conditions: TPO-dependent cell signaling reporter, antagonist mode; also: potency is read from the fitted curve at half-maximal effect; nearly all actives have a fitted effect of over 60% in size
Outline: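 First, Ba/F3 reporter cells expressing human TPO receptor were held overnight without IL-3. Next, compound and 26 pM TPO were added. After 24 hrs incubation at 37 C, luciferase luminescence under the Glycoprotein IIb promoter was recorded.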

Measured: Potency

Sequence of Pyruvate kinase (Leishmania mexicana) (Q27686 2-499 E452W): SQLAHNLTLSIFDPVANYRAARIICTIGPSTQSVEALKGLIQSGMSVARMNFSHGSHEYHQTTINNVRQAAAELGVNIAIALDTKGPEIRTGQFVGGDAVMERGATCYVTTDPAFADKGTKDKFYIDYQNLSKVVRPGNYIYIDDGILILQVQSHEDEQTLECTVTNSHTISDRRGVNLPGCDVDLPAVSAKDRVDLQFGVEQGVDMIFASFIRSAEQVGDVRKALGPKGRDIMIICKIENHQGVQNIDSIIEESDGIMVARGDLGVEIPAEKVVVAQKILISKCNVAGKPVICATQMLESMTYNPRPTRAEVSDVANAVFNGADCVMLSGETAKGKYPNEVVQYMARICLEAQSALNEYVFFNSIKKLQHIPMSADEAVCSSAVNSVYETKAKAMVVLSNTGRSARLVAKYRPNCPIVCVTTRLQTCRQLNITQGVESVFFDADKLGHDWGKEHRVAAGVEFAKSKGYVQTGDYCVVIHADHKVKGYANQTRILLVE
Sequence of Pyruvate kinase PKM (Homo sapiens) (P14618 whole entry, looked up): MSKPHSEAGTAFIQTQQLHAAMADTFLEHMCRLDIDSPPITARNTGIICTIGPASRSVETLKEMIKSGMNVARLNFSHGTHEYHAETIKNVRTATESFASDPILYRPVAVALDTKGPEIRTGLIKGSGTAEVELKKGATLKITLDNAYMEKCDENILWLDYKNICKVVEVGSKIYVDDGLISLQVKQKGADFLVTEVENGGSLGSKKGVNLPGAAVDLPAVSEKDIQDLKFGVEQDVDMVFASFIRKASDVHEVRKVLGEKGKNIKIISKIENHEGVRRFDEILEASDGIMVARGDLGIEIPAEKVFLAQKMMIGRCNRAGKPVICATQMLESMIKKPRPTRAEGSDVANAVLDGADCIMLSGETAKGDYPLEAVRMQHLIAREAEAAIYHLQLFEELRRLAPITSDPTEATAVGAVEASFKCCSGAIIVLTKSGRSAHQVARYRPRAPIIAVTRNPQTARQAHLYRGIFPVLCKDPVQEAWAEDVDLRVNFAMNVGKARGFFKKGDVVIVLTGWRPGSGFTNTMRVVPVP
Sequence of Muscarinic acetylcholine receptor M1 (Rattus norvegicus) (P08482 whole entry, looked up): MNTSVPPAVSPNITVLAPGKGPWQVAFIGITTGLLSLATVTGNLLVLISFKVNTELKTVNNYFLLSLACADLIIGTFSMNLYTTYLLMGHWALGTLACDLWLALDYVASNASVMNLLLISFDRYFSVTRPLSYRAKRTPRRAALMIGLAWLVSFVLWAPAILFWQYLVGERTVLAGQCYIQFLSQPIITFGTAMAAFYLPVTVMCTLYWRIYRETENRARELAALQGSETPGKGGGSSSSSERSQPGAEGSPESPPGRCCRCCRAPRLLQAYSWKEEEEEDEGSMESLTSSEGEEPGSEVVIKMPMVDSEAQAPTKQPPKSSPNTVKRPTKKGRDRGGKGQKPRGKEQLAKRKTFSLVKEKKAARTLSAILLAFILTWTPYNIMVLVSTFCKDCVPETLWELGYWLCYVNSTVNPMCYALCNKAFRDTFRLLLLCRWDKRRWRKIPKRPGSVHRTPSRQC

Brc1ccc([C@H]2CN3CCSC3=N2)cc1
active: [1] 12.6 µM
inactive: [2] | [3]

Cn1cnc2c(NCc3ccccc3)nc(NCCO)nc21
inactive: [4] | [1] | [5] | [2] | [3]

O=C(O)/C=C(\CC(=O)O)C(=O)O
inactive: [6] | [7]

O=C1NC(c2cccc([N+](=O)[O-])c2)=CCN1c1ccccc1O
inactive: [4] | [1] | [5] | [2] | [3]

O=C(NO)c1ccccc1
not listed: [1] | [2] | [3] | [4] | [5] | [6] | [7] | [20]
inactive: all other assays above

CC(NCCC(c1ccccc1)c1ccccc1)c1ccccc1 (configuration not stated)
inactive: [6] | [7]

Nc1c2ccccc2nc2ccccc12
inactive: [6] | [7] | [10] | [12] | [14]
active: [8] 12.6 µM | [9] 12.6 µM | [11] 15.8 µM | [13] 7.94 µM | [15] 25.1 µM | [16] 20 µM | [17] 25.1 µM | [18] 12.6 µM

O=[N+]([O-])c1ccc(-c2nc(-c3ccc(F)cc3)c(-c3ccncc3)[nH]2)cc1
inactive: [1] | [2] | [3]
active: [20] 12.6 µM

CCCC(=O)c1cc(O)c(O)cc1O
inactive: [8] | [9] | [10] | [11] | [12] | [13] | [14] | [15] | [19]

Nc1cccc2c(N)cccc12
inactive: [8] | [9] | [11] | [12] | [13] | [14] | [15] | [16] | [17] | [18] | [19]

NC(N)=NCCCCN=C(N)N
active: [5] 10 µM
inactive: [6] | [4] | [7] | [2] | [3]

C[N+](C)(C)CCO
inactive: [6] | [4] | [7] | [5] | [2] | [3]

OCc1c[nH]c2ccccc12
not listed: [1] | [2] | [3] | [4] | [5] | [20]
inactive: all other assays above

CC(C)C(C)(C)C(C)(C)C(C)(C)S
inactive: [8] | [9] | [10] | [11] | [12] | [14] | [15] | [16] | [17] | [18]

CCCCC(CC)COC(=O)c1ccccc1C(=O)O (configuration not stated)
not listed: [1] | [2] | [3] | [4] | [5] | [6] | [7] | [20]
inactive: all other assays above

COC(=O)c1c(Cl)c(Cl)c(C(=O)OC)c(Cl)c1Cl
inactive: [6] | [7]

C1N2CN3CN1CN(C2)C3
inactive: [6] | [7]

CC(C)(c1ccc(O)cc1)c1ccc(O)cc1
not listed: [1] | [2] | [3] | [4] | [5] | [6] | [7] | [20]
inactive: all other assays above

CCOC(=O)NNc1nncc2ccccc12
inactive: [6] | [7]

Cc1ccc2c(Cl)cc(Cl)c(O)c2n1
inactive: [6] | [7]

Nc1ccc(O)cc1
active: [11] 50.1 µM | [12] 25.1 µM | [13] 31.6 µM | [15] 50.1 µM | [16] 39.8 µM | [17] 25.1 µM | [18] 25.1 µM | [19] 25.1 µM
